Source: PubChem BioAssay AID492998 (Southern Research Specialized Biocontainment Screening …, 2010)
Out of some 2,300 compounds screened, about 550 (24%) were called active. Only a sample is shown. Entries with a potency or affinity are not part of this list. Values without a mark were called inactive. How the calls were made is not given here.

Assay: Vero E6 cell cytotoxicity, dose response, cytotoxicity control for non-replicating M. tuberculosis project, secondary assay (AID 492998);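 further: 100% = vehicle-treated cells and 0% = background wells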
Settings: series mostly up to 20 µM; viability: at the top concentration

Compound	viability [%]
C=CCc1cc(Cl)ccc1OCCCn1ccnc1	89
COc1ccc(C(=O)CCN2CCCCCC2)cc1	78.6
COc1ccc2cc(C(=O)NCc3ccccc3CN3CCCC3)ccc2c1	83.7
CC(CN1CCOCC1)OC(=O)c1ccc2c(c1)OCCO2 (stereo not given)	94
Cc1ccc(NC(CC(=O)c2ccccc2)C(=O)O)cc1Cl (stereo not given)	111
CC(C)COc1ccc(C(=O)CCN2CCCCC2)cc1	97.1
CC(CN1CCOCC1)OC(=O)c1ccc(Br)cc1 (stereo not given)	79.2
CCCCOc1ccc(NC(=O)CN2CCN(Cc3ccccc3)CC2)cc1	92.7
CC(NC(=O)OCc1ccccc1)c1ccccc1 (stereo not given)	86
O=S(=O)(CCN1CCN(c2ccccn2)CC1)c1ccc(Cl)cc1Cl	96
O=C(N[C@@H]1C[C@H]2CC[C@@H]1C2)c1ccco1	109
Cc1ccc(NCCC(=O)c2cccs2)cc1C	83.6
O=C(OCn1nnc2ccccc2c1=O)c1ccc(N2CCOCC2)c([N+](=O)[O-])c1	90.7
CCOC(=O)C1=C(C)NC(=O)NC1c1ccc(-c2ccc(F)cc2)o1 (stereo not given)	85.3
CCOC(=O)c1ccc(N=C2SC(C(=O)Nc3ccc(C(=O)O)cc3)CC(=O)N2Cc2cccs2)cc1 (stereo not given)	94
O=c1oc2ccccc2nc1/C=C(\O)c1ccc(Br)cc1	107
O=C(CCN1CCCCCC1)c1ccccc1	92.9
O=C(CCSc1ccccc1)N1CCCC1	92.7

Compound	viability [%]
Cc1nnc(N/N=C/c2ccc(Br)cc2)n1N	113
COCCSc1nnc(NC(=O)CCS(=O)(=O)Cc2ccccc2)s1	92.1
CCCCOc1ccc(CSCCN)cc1Cl	105
CC(=O)c1ccc(NC(=O)C(Cc2ccccc2)n2cccc2)cc1 (stereo not given)	97
Cc1ccccc1C(=O)NNc1ccc([N+](=O)[O-])cc1	103
Cc1ccc(NC(=O)ON=C2CCCC2)cc1	102
Cc1cc(C)n(-c2ccc(C(=O)Oc3ccc4c(c3)OCO4)cc2)n1	106
CCN(CC)CCSc1nnc2c3cc(C)ccc3n(Cc3ccccc3)c2n1	98.4
Cc1c(C(=O)NNC(=O)c2csc(N3CCOCC3)n2)oc2ccccc12	93.1
NC(=O)N/N=C/c1ccccc1OC(=O)c1cc2ccccc2oc1=O	114
CCC(C)(C)NC(=O)c1ccc(Br)o1	110
O=C(Nc1ccccc1)c1ccc(Br)o1	96.5
CC(C)(C)OC(=O)N/N=C\c1ccc(OC(=O)c2ccco2)cc1	108
CC1(c2nnc(-c3ccccc3)o2)CC(c2ccc(Cl)cc2)=NO1 (stereo not given)	102
Clc1ccc(OCCOCCN2CCc3ccccc3C2)c(Cl)c1	90.1
COc1ccccc1/C=C/C=N/NC(=O)c1ccncc1	104
Cc1cc(C)n(-c2ccc(C(=O)OCC(=O)Nc3cc(Cl)ccc3[N+](=O)[O-])cc2)n1	106
